PubChem BioAssay (Tox21)
Inconclusive results are not listed. Entries that show only a call come without a potency. Values without a mark were called inactive. Calls of active or inactive are those of the source. Calls follow the shape of the dose curve; as a rule, active = well fitted activation curve with a large enough effect in the signal ratio in the repeat runs (not every such curve was filed as active); inconclusive = weak or mixed curves, or effect the other way; inactive = no such curve, though single readings can be large or run the other way; the % refers to the signal ratio.

Molecular target: Glucocorticoid receptor (Homo sapiens) (UniProt P04150)
Sequence (P04150 whole entry, looked up): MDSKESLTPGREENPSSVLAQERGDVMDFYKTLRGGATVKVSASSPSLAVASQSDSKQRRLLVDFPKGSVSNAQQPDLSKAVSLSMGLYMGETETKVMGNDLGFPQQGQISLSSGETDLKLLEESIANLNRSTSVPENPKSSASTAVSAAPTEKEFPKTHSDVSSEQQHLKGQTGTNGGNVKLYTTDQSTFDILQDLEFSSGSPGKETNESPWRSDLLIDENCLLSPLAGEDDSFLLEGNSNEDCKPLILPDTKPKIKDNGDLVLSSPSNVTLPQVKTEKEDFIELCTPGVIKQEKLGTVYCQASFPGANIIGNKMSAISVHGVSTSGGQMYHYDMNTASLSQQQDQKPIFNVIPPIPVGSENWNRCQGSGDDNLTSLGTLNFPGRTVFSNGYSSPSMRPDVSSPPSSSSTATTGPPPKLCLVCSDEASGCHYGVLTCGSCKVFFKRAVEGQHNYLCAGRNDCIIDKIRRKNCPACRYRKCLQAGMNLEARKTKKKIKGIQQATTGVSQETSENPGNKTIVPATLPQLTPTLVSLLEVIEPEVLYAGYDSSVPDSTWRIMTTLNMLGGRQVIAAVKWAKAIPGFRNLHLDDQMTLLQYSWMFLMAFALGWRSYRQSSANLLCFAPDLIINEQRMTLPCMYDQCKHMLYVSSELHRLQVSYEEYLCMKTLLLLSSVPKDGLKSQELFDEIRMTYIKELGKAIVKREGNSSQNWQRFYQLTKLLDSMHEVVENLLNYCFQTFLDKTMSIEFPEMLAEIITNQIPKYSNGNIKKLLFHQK
Experiment: qHTS assay to identify small molecule agonists of the glucocorticoid receptor (GR) signaling pathway (AID 720691)
Conditions: GR-bla HeLa, beta-lactamase reporter ratio, 18 h; series mostly up to 62.4 µM
Description: U.S. Tox21 Program National Center for Advancing Translational Sciences [NCATS] NIH Chemical Genomics Center [NCGC] U.S. Environmental Protection Agency [EPA] National Institutes of Environmental Health Sciences [NIEHS] National Toxicology Program [NTP] U.S. Food and Drug Administration [FDA] Tox21 Assay Overview: The Glucocorticoid receptor (GR) is one of the members of the nuclear receptor family of ligand-dependent transcription factors. GR plays a critical role in carbohydrate, protein and lipid metabolisms and programmed cell death. CellSensor GR-bla HeLa cell line (Invitrogen) contains a beta-lactamase reporter gene under the control of the glucocorticoid response element stably integrated into HeLa cells, a cervical cancer cell line that expresses glucocorticoid receptor. The activation of the reporter gene under culture conditions can be detected by fluorescence intensity. This cell line has been used to screen the Tox21 10K compound library and to identify the compounds that activate the GR signaling.
Tox21 Assay Protocol Summary: The GR-bla HeLa cells were dispensed at 1500 cells/6 ul/well in 1536-well black wall/clear bottom plates using a Multidrop Combi (ThermoFisher Scientific, Waltham, MA) dispenser. After the assay plates were incubated at a 37 C/5% CO2 incubator for 4 hours, 23 nL of compounds dissolved in DMSO, positive controls or DMSO only was transferred to the assay plate by a pintool station (Kalypsys, San Diego, CA). The plates were incubated at 37 C for 18 hours. After 1 uL of LiveBLAzerTM B/G FRET substrate was added using a Flying Reagent Dispenser (Aurora Discovery, San Diego, CA), the plates were incubated at room temperature for 2 hours, and fluorescence intensity was measured by an Envision plate reader (PerkinElmer, Shelton, CT).

Row | SMILES | Potency | activation
1 | CCOC(=O)CC(SP(=S)(OC)OC)C(=O)OCC (stereo not given) | inactive | –
2 | O=C1CCCCC1Cl (stereo not given) | inactive | –
3 | CCN(CCO)CCn1c(Cc2ccccc2)nc2c1c(=O)n(C)c(=O)n2C | inactive | –
4 | CCN(CC)C1CCCCC1 | inactive | –
5 | COc1ccccc1OC | inactive | –
6 | COc1ccc(CN2CCNCC2)c(OC)c1OC | inactive | –
7 | N#CN | inactive | –
8 | NNC(N)=O | inactive | –
9 | O=C(NC(=O)c1c(F)cccc1F)Nc1cc(Cl)c(F)c(Cl)c1F | inactive | –
10 | COC(=O)c1ccccc1CS(=O)(=O)NC(=O)Nc1nc(OC)cc(OC)n1 | inactive | –
11 | CN(C)CCN(C)C | inactive | –
12 | Brc1c(Br)c(Br)c(Br)c(Br)c1Br | – | 0.883% [at 6.9 µM]
13 | CCOC(=O)COc1ccc(Cl)cc1Cl | inactive | –
14 | CCN[C@@H](C)Cc1ccccc1 | inactive | –
15 | NC(=O)OCCCc1ccccc1 | inactive | –
16 | NC(=O)CS(=O)C(c1ccccc1)c1ccccc1 (stereo not given) | inactive | –
17 | CCOC(=O)Nc1cccc(OC(=O)Nc2ccccc2)c1 | inactive | –
18 | CCCCCCCCBr | inactive | –
19 | O=S1(=O)OCCO1 | inactive | –
20 | CCN(CC)CCOC(=O)C(O)(c1ccccc1)c1ccccc1 | inactive | –

Row | SMILES | Potency | activation
21 | C=CC(=O)OCCN(C)C | inactive | –
22 | CCC(=O)OC1(c2ccccc2)CCN(C)CC1 | inactive | –
23 | CC[C@H](O)C(C[C@H](C)N(C)C)(c1ccccc1)c1ccccc1 | inactive | –
24 | COc1cc(CC(C)N)cc(OC)c1OC (stereo not given) | inactive | –
25 | CCc1cc(OC)c(C[C@H](C)N)cc1OC | inactive | –
26 | COc1ccc(C=O)cc1O | inactive | –
27 | CCCCCCCC(=O)Cl | inactive | –
28 | CN=CNc1ccc(C)cc1C | inactive | –
29 | CC[C@H](N)c1ccccc1 | inactive | –
30 | CCOC(=O)NC(C)(C)Cc1ccc(Cl)cc1 | inactive | –
31 | O=C(O)c1c(Cl)ccc2cc(Cl)cnc12 | inactive | –
32 | CCCC[N+](=O)[O-] | inactive | –
33 | COC(=O)c1ccc(CBr)cc1 | inactive | –
34 | ClCCCCl | inactive | –
35 | BrCC1CO1 (stereo not given) | inactive | –
36 | O=P(O)(O)CN(CP(=O)(O)O)CP(=O)(O)O | inactive | –
37 | CCOP(=O)(CN(CCO)CCO)OCC | inactive | –
38 | CCOP(=S)(OCC)SCCl | inactive | –
39 | Nc1c(Cl)c(F)nc(OCC(=O)O)c1Cl | inactive | –
40 | CNC(=O)Oc1ccccc1C(C)C | inactive | –
